# Experimental data from PubChem BioAssay (NCATS).
# Where “and” joins values, the source holds several entries; their conditions need not be identical. Equal entries are not always repeated. Inconclusive results are not listed. A call without a number means that no potency is given here. Calls of active or inactive are those of the source. Unless noted, calls follow the shape of the full dose curve.
# Assays:
# [1] = Confirmatory qHTS to identify inhibitors of SARS-CoV-2 cell entry (AID 1645844); conditions: SARS-CoV-2 pseudotyped particle cell entry, luciferase; series mostly up to 57.2 µM; also: nearly all actives have a fitted effect of over 45% in size; also: potency is read from the fitted curve at half-maximal effect
# Summary of the method: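 Luminescence entry read-out after 48 h: spike-pseudotyped MLV particles (Wuhan-Hu-1, 19-aa C-terminal truncation) added to compound-pretreated (1 h) HEK293-ACE2 cells; Data were normalised to bald PP and spike PP wells.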
# [2] = Cytotoxicity counterscreen for inhibitors of SARS-CoV-2 cell entry (AID 1645845); conditions: cell viability (SARS-CoV-2 entry assay cells); series mostly up to 57.1 µM; also: nearly all actives have a fitted effect of over 50% in size
# Summary of the method: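 ATP-content luminescence (ATPLite 1step, 15 min RT) read after 48 h compound exposure of Expi293F cells stably expressing human ACE2; normalized to cells-only wells and media-only wells.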
# [3] = VSVG counterscreen qHTS to identify inhibitors of SARS-CoV-2 cell entry (AID 1645847); conditions: VSV-G pseudotyped particle entry, luciferase; series mostly up to 57.2 µM; also: nearly all actives have a fitted effect of over 65% in size; also: potency is read from the fitted curve at half-maximal effect
# Summary of the method: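 Luminescence from a luciferase reporter, normalised to bald particle and VSV-G pseudotyped particle wells, is the read-out. Cells are HEK293 expressing human ACE2, exposed to compound 1 h before a 48 h particle infection at 37 °C.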
# [4] = Primary qHTS to identify inhibitors of SARS-CoV-2 cell entry (AID 1645846); conditions: SARS-CoV-2 pseudovirus cell entry assay, luminescence; activity change, negative = inhibition: at 57.1 µM (top of the series) unless noted; series mostly up to 57.1 µM; also: nearly all actives have a fitted effect of over 45% in size
# Summary of the method: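 Inhibition of spike-mediated entry was scored in human ACE2-transfected Expi293F cells. Particles were MLV-pseudotyped with Wuhan-Hu-1 S carrying a 19-aa C-terminal deletion; signal was luciferase after two days, scaled between spike PP and fusion-protein-free PP.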
# [5] = A High-Content qHTS Against Drug Library for the Identification of Small Molecules that Inhibit DYT1 Early Onset Primary Dystonia-Associated Cell Pathology (AID 1645839); conditions: HEK293 Flp-In EGFP-delE TorsinA, punctate imaging, 48 h; series mostly up to 46.1 µM
# Summary of the method: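 High-content imaging quantified EGFP-TorsinA mislocalization in HEK293-derived cells inducibly expressing DYT1 mutant torsinA, after 48 h exposure to compound given together with tetracycline induction. Cell count served as a toxicity channel alongside %pathology.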
# [6] = biological target: Cytochrome P450 2D6 (Homo sapiens) (UniProt P10635); test: Cytochrome P450 family 2 subfamily D member 6 (CYP2D6) small molecule antagonists: luciferase biochemical (cell-free) qHTS assay (AID 1645840; active = well fitted curve in the direction sought with a large enough effect in the repeat runs; an effect the other way counts as inactive or inconclusive; also: nearly all actives have a fitted effect of over 55% in size); conditions: P450-Glo CYP2D6 enzyme, luciferin luminescence, 1 h; series mostly up to 57.4 µM
# Summary of the method: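 P450-Glo CYP2D6 system: proluciferin substrate converted by enzyme to luciferin, read by luminescence proportional to activity. Enzyme-substrate mix with compound 10 min at room temperature, then NADPH regeneration 1 h before detection reagent.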
# [7] = biological target: Cytochrome P450 2C9 (Homo sapiens) (UniProt P11712); test: Cytochrome P450 family 2 subfamily C member 9 (CYP2C9) small molecule antagonists: luciferase biochemical (cell-free) qHTS assay (AID 1645842; active = well fitted curve in the direction sought with a large enough effect in the repeat runs; an effect the other way counts as inactive or inconclusive; also: nearly all actives have a fitted effect of over 55% in size); conditions: P450-Glo CYP2C9 enzyme assay, luciferin luminescence; series mostly up to 57.4 µM
# Summary of the method: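 P450-Glo CYP2C9 system: proluciferin substrate with enzyme in mix containing 0.4% BSA, 10 min at room temperature, then NADPH regeneration solution added and incubated 1 h at 37C. Detection reagent stopped reaction; luminescence read after 20 min as RLU.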
# Sequence of Cytochrome P450 2C9 (Homo sapiens) (P11712 whole entry, looked up): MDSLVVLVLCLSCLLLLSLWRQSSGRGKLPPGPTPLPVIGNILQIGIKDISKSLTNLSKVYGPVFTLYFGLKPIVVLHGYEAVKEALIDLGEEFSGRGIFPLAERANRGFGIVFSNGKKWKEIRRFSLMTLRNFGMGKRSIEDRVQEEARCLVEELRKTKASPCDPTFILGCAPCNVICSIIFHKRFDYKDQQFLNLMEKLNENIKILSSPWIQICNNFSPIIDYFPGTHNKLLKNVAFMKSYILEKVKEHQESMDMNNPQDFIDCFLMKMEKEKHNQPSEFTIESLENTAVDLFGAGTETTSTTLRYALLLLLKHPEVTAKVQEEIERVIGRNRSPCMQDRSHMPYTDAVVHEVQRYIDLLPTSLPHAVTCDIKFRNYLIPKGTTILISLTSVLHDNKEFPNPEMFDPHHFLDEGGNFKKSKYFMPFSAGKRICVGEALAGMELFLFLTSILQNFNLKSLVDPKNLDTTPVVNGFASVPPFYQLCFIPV
# Sequence of Cytochrome P450 2D6 (Homo sapiens) (P10635 whole entry, looked up): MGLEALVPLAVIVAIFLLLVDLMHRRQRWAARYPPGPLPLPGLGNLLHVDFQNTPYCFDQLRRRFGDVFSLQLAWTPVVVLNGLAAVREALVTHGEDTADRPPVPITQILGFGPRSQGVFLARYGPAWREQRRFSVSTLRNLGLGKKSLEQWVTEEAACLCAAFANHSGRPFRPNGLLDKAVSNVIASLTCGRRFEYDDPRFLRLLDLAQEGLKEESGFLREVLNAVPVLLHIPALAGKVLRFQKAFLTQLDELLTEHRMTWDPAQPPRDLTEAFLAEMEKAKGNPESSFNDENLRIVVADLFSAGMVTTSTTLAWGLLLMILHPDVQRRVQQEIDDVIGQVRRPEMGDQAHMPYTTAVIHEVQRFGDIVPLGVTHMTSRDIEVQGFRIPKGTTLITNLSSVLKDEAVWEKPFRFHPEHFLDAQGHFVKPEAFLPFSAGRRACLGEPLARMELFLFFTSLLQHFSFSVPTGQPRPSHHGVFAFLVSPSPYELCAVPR
compound,measurement,setting,value
CC(C)=CCC/C(C)=C/CC/C(C)=C/CCC(=O)OC/C=C(\C)CCC=C(C)C,Potency,[1],9.61 µM (active)
same,Potency,[2],inactive
same,Potency,[3],1.08 µM (active)
C[N+](C)(C)CCCCCC[N+](C)(C)C,Potency,[2],inactive
CN1[C@@H]2CC[C@H]1CC(OC(c1ccccc1)c1ccccc1)C2 (stereo not given in full),Potency,[1],6.81 µM (active)
same,Potency,[2],inactive
Cc1cc(NS(=O)(=O)c2ccc(N)cc2)nc(C)n1,Potency,[1],inactive
same,Potency,[2],inactive
same,"activity change, negative = inhibition",[4],-52.4%
same,Potency,[3],inactive
CC(C)(C)c1ccc(O)cc1,outcome,[5],inactive
same,"activity change, negative = inhibition",[4],-17.1%
NS(=O)(=O)c1cc2c(cc1C(F)(F)F)NC(Cc1ccccc1)NS2(=O)=O (stereo not given),Potency,[2],inactive
CC(CSC(=O)c1ccccc1)C(=O)N1C[C@@H](Sc2ccccc2)C[C@H]1C(=O)O (stereo not given in full),Potency,[2],inactive
Nc1ccn([C@@H]2O[C@H](CO)[C@@H](O)C2O)c(=O)n1 (stereo not given in full),Potency,[1],4.29 µM (active)
same,Potency,[2],inactive
same,Potency,[3],4.82 µM (active)
CCCCCC=CCC=CCCCCCCCC(=O)OCC,Potency,[2],inactive
Cc1nc2ccc(CN(C)c3ccc(C(=O)N[C@@H](CCC(=O)O)C(=O)O)s3)cc2c(=O)[nH]1,Potency,[1],0.0271 µM (active)
same,Potency,[2],inactive
same,Potency,[3],0.304 µM (active)
COc1cccc2c1C(=O)c1c(O)c3c(c(O)c1C2=O)C[C@@](O)(C(=O)CO)C[C@@H]3O[C@H]1C[C@H](N)[C@@H](O)[C@H](C)O1,Potency,[1],0.0961 µM (active)
same,Potency,[2],inactive
same,"activity change, negative = inhibition",[4],-93.2% and -92.9%
same,Potency,[3],0.0961 µM (active)
CN1[C@@H]2CC(OC(=O)[C@H](CO)c3ccccc3)C[C@H]1[C@@H]1O[C@@H]12 (stereo not given in full),Potency,[2],inactive
NC[C@H]1O[C@H](O[C@H]2[C@H](O[C@@H]3O[C@H](CO)[C@@H](O)[C@H]3O)C(O)[C@H](N)C[C@@H]2N)[C@H](N)[C@@H](O)[C@@H]1O (stereo not given in full),outcome,[2],inactive [at 11.3 µM]
CCCCCCCCCCCCCCCCOP(=O)([O-])OCC[N+](C)(C)C,Potency,[2],inactive
O=C1CN(/N=C/c2ccc([N+](=O)[O-])o2)C(=O)N1,Potency,[1],21.5 µM (active)
same,Potency,[3],1.92 µM (active)
Nc1nc2[nH]cc(CCc3ccc(C(=O)N[C@@H](CCC(=O)O)C(=O)O)cc3)c2c(=O)[nH]1,Potency,[1],1.92 µM (active)
same,Potency,[2],inactive
same,Potency,[3],1.71 µM (active)
CCCCCCCCCCCCCCCCCC(=O)O,Potency,[6],inactive
same,Potency,[7],inactive
same,Potency,[2],inactive
COC(=O)C1=C(C)NC(C)=C(C(=O)OCC(C)=O)C1c1ccccc1[N+](=O)[O-] (stereo not given),Potency,[1],34.1 µM (active)
same,Potency,[3],8.57 µM (active)
CCN(CC)C(C)CN1c2ccccc2Sc2ccccc21 (stereo not given),Potency,[1],0.0383 µM (active)
same,Potency,[2],inactive
same,Potency,[3],0.341 µM (active)
CO[C@@]1(NC(=O)C2SC(=C(C(N)=O)C(=O)O)S2)C(=O)N2C(C(=O)O)=C(CSc3nnnn3C)CS[C@@H]21 (stereo not given in full),Potency,[2],inactive
OC[C@H]1O[C@H](O[C@]2(CCl)O[C@H](CCl)[C@@H](O)[C@@H]2O)[C@H](O)[C@@H](O)[C@H]1Cl,Potency,[2],inactive
O=C(NCC1CCCCN1)c1cc(OCC(F)(F)F)ccc1OCC(F)(F)F (stereo not given),Potency,[2],inactive
O=S(=O)(O)c1ccc(O)cc1,Potency,[2],inactive
